# SKKanGAS inh = SKKanGAS growth inhibition; S. pyogenes SKKanGAS, kanamycin growth, BacTiter-Glo, 6 h; inhibition, % at 7.5 µM; 300,000 tested, 1.3% active; AID 1662;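 active = mean replicate score, as percent of positive control median, at least 50; inconclusive = mean below 50 but one replicate at or above 50; inactive = mean and every replicate below 50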;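 also: strain carries kanamycin resistance gene driven by streptokinase promoter and grows in 40 µg/ml kanamycin; loss of luminescence reflects streptokinase promoter inhibition or plain growth inhibition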
# tim23-1 inh = tim23-1 yeast growth inhibition | S. cerevisiae tim23-1 growth, BacTiter-Glo luminescence, 24 h | inhibition, % at 20 µM | 330,000 tested, 1.3% active;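 active = growth inhibition of the mutant yeast at or above 50%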;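 also: temperature-sensitive mutant grown at 25 °C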
# PfHsp90 set2 = inhibits growth of yeast expressing Plasmodium falciparum Hsp90. S. cerevisiae expressing PfHsp90, BacTiter-Glo ATP, 48 h; yeast lacking PDR1 and PDR3 efflux regulators. inhibition, % at 9.4 µM. 310,000 tested, 0.32% active;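 active = every replicate shows inhibition above about 80%, whatever the replicate mean, limit read from the data; inconclusive = mean inhibition reaches the set limit but some replicate falls short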
# ATG4B inh = blocks human ATG4B protease cleavage of LC3 substrate. ATG4B cleavage of LC3-PLA2, NBD-HPC fluorescence, 1 h. Q9Y4P1. inhibition, % at 8.33 µM. 340,000 tested, 0.51% active. AID 504462; in the data active = inhibition above about 40%
# Target sequence (Q9Y4P1 whole entry, looked up): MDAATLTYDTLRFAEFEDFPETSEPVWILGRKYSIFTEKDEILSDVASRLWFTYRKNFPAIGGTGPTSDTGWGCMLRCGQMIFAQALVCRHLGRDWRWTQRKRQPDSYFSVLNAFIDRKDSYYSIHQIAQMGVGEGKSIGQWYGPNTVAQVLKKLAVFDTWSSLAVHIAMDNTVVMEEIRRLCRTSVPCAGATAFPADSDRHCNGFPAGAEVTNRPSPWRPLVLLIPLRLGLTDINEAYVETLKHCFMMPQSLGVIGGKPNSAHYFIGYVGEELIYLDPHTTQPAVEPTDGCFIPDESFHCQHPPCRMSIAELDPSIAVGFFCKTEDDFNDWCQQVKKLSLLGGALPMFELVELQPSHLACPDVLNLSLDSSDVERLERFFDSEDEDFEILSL
# TIM10 inh = TIM10 yeast growth inhibition; S. cerevisiae TIM10 strain growth, BacTiter-Glo luminescence, 24 h; 330,000 tested, 1.4% active; inhibition, % at 10 µM; AID 463195;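 active = inhibition of 40% or more at the single tested concentration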;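 also: wild-type TIM10 isogenic control strain grown at permissive 25 °C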
# tim10-1 inh = growth inhibitors of tim10-1 mutant yeast | S. cerevisiae tim10-1 ts strain growth, BacTiter-Glo, 24 h | inhibition, % at 20 µM | 330,000 tested, 2.2% active;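 active = inhibition of at least 40%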;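 also: mutant grown at 25 °C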
# tim10-1 confirm = confirmation of tim10-1 mutant yeast growth inhibitors; shares compounds with tim10-1 inh; S. cerevisiae tim10-1 ts strain growth, BacTiter-Glo, 24 h; inhibition, % at 20 µM; 7,400 tested, 56% active; AID 463213;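 active = inhibition of yeast growth at or above a set limit in either of two repeat tests at 20 µM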;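 also: tim10-1 mutant grown at permissive 25 °C to find synthetic lethal compounds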
# Numbers stand for hits; – = inactive; ? = inconclusive; · = no result shown. The list is not random: actives were taken first. Their share in the collection is about 4.7%.
SMILES,SKKanGAS inh,tim23-1 inh,PfHsp90 set2,ATG4B inh,TIM10 inh,tim10-1 inh,tim10-1 confirm
COc1ccc(C(=O)CSc2nnc(CCc3ccccc3)n2-c2ccccc2)cc1,–,–,–,–,–,–,·
Cc1ccnc(SCCn2c(N3CC(C)OC(C)C3)nc3c2c(=O)n(C)c(=O)n3C)n1 (stereo not given),–,–,–,–,–,–,·
Fc1cccc(Nc2ncnc3c2cnn3-c2ccccc2)c1,–,–,–,–,–,–,·
COC(C[C@@H]1O[C@@H]1[C@H](O)COCc1ccccc1)OC,·,–,–,–,–,–,·
CCCCC(=O)Nc1ccc(C(N)=O)cc1,–,–,–,–,–,–,·
Nc1nc(N)c2ncc(C(=O)CCc3ccccc3)nc2n1,–,–,–,–,–,–,·
N#Cc1nc(-c2cccs2)oc1NCc1ccccc1,–,–,·,–,–,–,·
COCCN(C(=S)Nc1ccc(OC)cc1)C(C)c1cccs1 (stereo not given),–,–,–,–,–,40.9,–
O=C1c2ccccc2NC(c2c(Cl)cccc2Cl)N1Cc1ccccc1 (stereo not given),–,–,–,–,–,40,–
COC(=O)CSC1=C(C#N)C(c2ccc(C(C)C)cc2)CC(=O)N1 (stereo not given),–,–,–,–,–,–,·
C/C(N)=C(/C#N)C(=O)CSc1nc2cc(Cl)ccc2c(=O)n1-c1ccc(C)cc1,–,–,–,–,–,–,·
CCOc1ccc(C(=O)N2CCN(c3cccc(Cl)c3)CC2)cc1,–,–,–,–,–,–,·
Cc1cc(/C=C(\C#N)C(=O)NCc2cccs2)c(C)n1-c1ccccc1F,–,–,–,–,–,–,·
NC(=O)c1ccc(NC(=O)COc2coc(CN3CCc4ccccc4C3)cc2=O)cc1,–,–,–,–,–,–,·
CCCC(=O)Nc1nnc(/C=C/c2ccc(OC)cc2)s1,–,–,–,–,–,–,·
O=c1c(-c2nnc(SCc3ccc(Cl)cc3)o2)cccn1Cc1ccccc1,–,–,·,–,–,45.7,–
O=C(/C=C/c1cccc(Oc2ccccc2)c1)N1CCOCC1,–,–,–,–,–,43,–
CCCCCCc1cc2cc(C(N)=O)c(=N)oc2cc1O,–,–,·,·,–,42,–
O=C(C1COc2ccccc2O1)N1CCN(c2nc3c(F)cc(F)cc3s2)CC1 (stereo not given),–,–,–,–,–,40,–
CCCC(=O)Nc1ccc(NC(=O)c2ccccn2)cn1,–,–,–,–,–,–,·
O=C(NC(c1cccnc1)C(F)(F)F)c1cc(COc2ccc3c(c2)CCCC3)on1 (stereo not given),–,–,–,–,–,41.8,–
CSCc1nnc(NC(=O)c2ccc(S(=O)(=O)N(C)C)cc2)o1,–,–,–,–,–,–,·
Cc1ccnc(SCCn2c(N3CCC(C)CC3)nc3c2c(=O)n(C)c(=O)n3C)n1,–,–,–,–,–,45.1,–
O=C(c1ccc2nc(-c3ccco3)c(-c3ccco3)nc2c1)N1CCN(c2ccccc2)CC1,–,–,–,–,–,41.9,32.6
COc1nnc(-c2ccc(N3CCOCC3)c(NC(C)=O)c2)c2ccccc12,–,–,–,–,–,–,·
SMILES,SKKanGAS inh,tim23-1 inh,PfHsp90 set2,ATG4B inh,TIM10 inh,tim10-1 inh,tim10-1 confirm
Cc1cccc(-n2nnc(C(=O)N3CCc4ccccc4C3)c2N)c1,–,–,–,–,–,–,·
O=C(CCS(=O)(=O)Cc1ccccc1)N1CCc2ccccc2C1,–,–,–,–,–,47,40
CC1=NOC(=O)/C1=C/c1ccc2c(c1)OCO2,–,–,–,–,–,–,·
COCCCNC(=S)N/N=C/c1ccc2c(c1)OCO2,–,–,–,–,–,41,–
Cc1cccc(/C=C2\Sc3ccc(C(=O)N4CCCCC4)cc3N(C)C2=O)c1,–,–,–,–,–,45,–
Cc1ccc2[nH]c3c(c2c1)CN(C(=O)CN1c2ccc(F)cc2CCC1C)CC3 (stereo not given),–,–,–,–,–,43,38
Cc1cc(C)n(-c2nc(C)nc3sc4c(c23)CCC(C)C4)n1 (stereo not given),–,–,–,–,–,42.3,–
Cc1c(NC(=O)/C(C#N)=C/c2ccc(-c3ccc(Cl)cc3)o2)c(=O)n(-c2ccccc2)n1C,–,–,–,–,–,42,30
Cc1ccc(C(=O)Nc2nc(-c3cc(Cl)sc3Cl)cs2)cc1,–,–,·,–,–,–,·
Cc1sc(NC(=O)c2ccc(=O)n(C)n2)nc1-c1ccccc1,–,–,–,–,–,–,·
Cc1c(C)n(C)c2ccc(C(=O)NCCCN3CCN(C)CC3)cc12,–,–,–,–,–,–,·
CC1(C)CC(=O)C=C(NCc2cccs2)C1,–,–,·,–,–,–,·
O=C(N/N=C/c1ccccc1[N+](=O)[O-])c1ccc2c(c1)OCCO2,–,–,–,–,–,–,·
Cc1oc(/N=C/c2ccc(Cl)cc2)c(C#N)c1C,–,–,–,–,–,–,·
COc1ccc(C(=O)CN(C(=O)c2ccc(Cl)cc2)N2C(=O)C3CCCCC3C2=O)cc1 (stereo not given),–,–,·,–,–,47,–
O=C(NC(=S)Nc1ccccc1N1CCCC1)c1cccs1,–,–,–,–,–,–,·
Cc1ccnc(SCCn2c(N3CC(C)CC(C)C3)nc3c2c(=O)n(C)c(=O)n3C)n1 (stereo not given),–,–,–,–,–,44.3,–
c1ccc2sc(-c3ccc4c(c3)OCO4)nc2c1,·,–,–,–,–,45.3,45.5
Cc1cccc(N2C(=O)c3ccc(C(=O)Nc4c[nH]c(=O)[nH]c4=O)cc3C2=O)c1,–,–,–,–,–,–,·
Cc1nnc(-c2ccccc2)c(=O)n1/N=C/c1c(O)ccc2ccccc12,69.7,–,–,–,–,49.4,–
O=C(Nc1ccc(NC(=O)C2CC2)nc1)c1cccs1,–,–,–,–,–,–,·
O=C(NC1CCCCC1)c1ccc([N+](=O)[O-])o1,–,–,–,–,–,51,36
CCOP(=O)(NC12CC3CC(CC(C3)C1)C2)NC12CC3CC(CC(C3)C1)C2,–,–,–,–,–,40,–
COc1ccc(NS(=O)(=O)c2cc(-c3cnc(C4CC4)o3)ccc2C)cc1,–,–,–,–,–,44,–
O=C(CN1CCC(n2nnc3cc(F)ccc32)CC1)Nc1ccc2c(c1)CCC2,·,–,–,–,–,47,–
Cc1nc(NC(=O)COC(=O)C2CC3CCCC(C2)C3=O)c(Cl)cc1Cl (stereo not given),·,–,·,–,–,–,·
Cc1ccccc1C(=O)Nc1cccc(-c2ccc(N3CCOCC3)nn2)c1,–,–,–,–,–,–,·
